From ChEMBL document CHEMBL3988442, “University of Dundee, Small-Polar-MMV Screening Library” (2021)

tested on: Trypanosoma cruzi; assay: Trypanosoma cruzi phosphomannomutase and mannose-1-phosphate guanylyltransferase assay; assay type: functional; set-up: scale not given: direction of the effect not stated beside the values; conditions: 10 µM

Structure (SMILES) | Percent Effect
CCc1noc(C(C)N2CCN(Cc3nnc(C4CC4)o3)CC2)n1 (centres undefined) | 0.402%
CN(C)CCN1CCCC12CCN(C(=O)c1cnccn1)CC2 | 2.81%
CC(C)(C)c1n[nH]c(C2CN(C(=O)CCc3cscn3)CCO2)n1 (centres undefined) | 4.41%
Cc1nn2cccnc2c1C(=O)N1CCCC(n2ccnc2)C1 (centres undefined) | -2.21%
Cc1ccc2oc(C(=O)N3CCCC(c4noc(C)n4)C3)cc2n1 (centres undefined) | -3.66%
CN1CC(c2ccccc2)CC12CCN(C(=O)c1c(Cl)cnn1C)CC2 (centres undefined) | 8.05%
O=C(NCC1CC1)C1CCC2(CCN(C(=O)c3ccccn3)CC2)O1 (centres undefined) | -2.44%
CC(C)CN1CCN(C(=O)NCc2cccnc2-n2cccn2)CC1 | -6.02%
Fc1ccc(-c2n[nH]cc2-c2ccnc(NCCN3CCCC3)n2)cc1 | -8.23%
NCc1cn(-c2ccccc2C(=O)NCc2ccccc2)cn1 | -0.592%
CC(C)CCC(=O)NC(C)c1nnc2n1CCCCC2 (centres undefined) | 2.42%
CC(=O)N1CCCC1c1cc(N2CCN(C3CCCC3)CC2)cc(C)n1 (centres undefined) | -2.96%
O=C1CCC(C(=O)NCc2nn(-c3ccccc3)c3c2CCC3)CN1 (centres undefined) | -2.16%
COc1ccc(CNCc2ccc(N3CCCCC3)nc2)cc1OC | 5.92%
CN1CC(=O)N(c2cnn(C)c2)CC12CCN(C(=O)c1ccsc1)C2 (centres undefined) | -6.13%
CCN(C)c1ncnc2c1CCN(Cc1ccc(OC)cc1)CC2 | -2.04%
CCOc1ncccc1CNC(=O)Nc1ccc(N(C)C)nc1 | -9.89%
Cc1nc(C)n(CC2CN(CCOCC(F)(F)F)CCO2)n1 (centres undefined) | 0.602%
CN(CCNC(=O)c1scnc1Cl)c1ccccc1 | -8.23%
Cc1[nH]ncc1C(=O)N1CCN(CC(O)C(C)(C)C)CC1 (centres undefined) | 7.23%

Structure (SMILES) | Percent Effect
CCn1ccnc1CNCC1CCCN1c1cc(NC)ncn1 (centres undefined) | -5.62%
Cc1[nH]c2ccccc2c1-c1ccnc(NCCN2CCOCC2)n1 | -7.83%
COc1cc(S(=O)(=O)N2CCCc3ccccc32)cc(C(=O)O)c1OC | -0.201%
CN(C)C[C@H]1OC[C@@H]2CCN(S(=O)(=O)c3cccs3)C[C@@H]21 | -2.43%
COc1ccc(OC)c(C2CCN(Cc3nc(C)n4ccccc34)C2)c1 (centres undefined) | 2.81%
Cc1cccc(C(=O)N2C[C@@H](OCc3cccnc3)[C@H]3OCCC[C@@H]32)n1 | 4.77%
Cc1ccc(Cl)cc1N1CCC(CNC(=O)CCn2ccnn2)C1 (centres undefined) | -2.35%
CC(C(=O)N1CCCC1)N1CCC(c2nccn2CC2CCC2)CC1 (centres undefined) | -1.07%
O=C(CSc1ccc(F)c(F)c1)NS(=O)(=O)c1ccc2c(c1)OCCO2 | 0.282%
CCCc1cc(C(=O)N2CCOC(c3nc(-c4cccs4)no3)C2)no1 (centres undefined) | 3.55%
O=C(Nc1ccccc1)C1=CC2(CCNCC2)c2ccccc21 | -0.938%
CCCn1nc2c(cc1=O)CN(CC(=O)Nc1ccncc1)CC2 | -3.17%
c1ccc(CNC2CCc3ncnn3C2)nc1 (centres undefined) | -4.98%
Cc1n[nH]c(=O)c2c(NC(=O)CN3CCCC(C(F)(F)F)C3)oc(C)c12 (centres undefined) | 1.41%
CCn1c(C)cc(C(=O)N2CCCC(n3nc(C)nc3C)C2)c1C (centres undefined) | 7.23%
N#Cc1ccccc1OCCN1CCn2c(nnc2C2CC2)C1 | -0.602%
O=C(NCCC1=CCCCC1)C1CCN(c2ccc3nncn3n2)CC1 | -0.485%
c1ccc(-c2cnc(CNC3CCCN(c4cccnn4)C3)o2)cc1 (centres undefined) | 6.48%
COc1ccc(C(=O)N2CC[C@H](CO)[C@H](O)C2)c(C)c1 | 9.02%
